Several values for one entry are separate records, joined by “and”; a condition that tells them apart may be missing. Identical values can stand only once. Records with an inconclusive call do not appear. Activity calls are given as the source filed them. How the source made its calls: active means hit-call score of the fitted dose curve at least 0.9, where 1 is the maximum; inconclusive means response in the unintended direction; inactive means score below 0.9.
Experiment: TOX21_p53_BLA_p3_viability: Viability Assessment in the Tox21 HCT-116 p53 Agonism Beta-lactamase Assay, Phase 3 (AID 2283593);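 further: cells exposed to compound for 16 h before reading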
How it was run: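 Cellular ATP was quantified by CellTiter-Glo luminescence, read after 30 min at room temperature. Beforehand, HCT116 cells (4000/well) received compound 5 h post-seeding, 217-fold diluted from DMSO, then incubated 16 h at 37C.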

SMILES	AC50	outcome
CC(C)C[C@H](NC(=O)[C@H](Cc1ccccc1)NC(=O)c1cnccn1)B(O)O	318 nM (active) and 262 nM (active)	
C#CCC(Cc1cnc2nc(N)nc(N)c2n1)c1ccc(C(=O)N[C@@H](CCC(=O)O)C(=O)O)cc1 (some centres undefined)	0.301 µM (active)	
NC(N)=NCc1cccc(I)c1		inactive
O=C(Oc1cccc2cccnc12)c1ccccc1		inactive
O=C(Nc1ccc(Cl)c(Cl)c1)C1CC1		inactive
Oc1ccc(N=Nc2ccccc2)cc1	75 µM (active)	
COC(=O)C1=C(C)NC(C)=C(C(=O)OCCN2CCN(C(c3ccccc3)c3ccccc3)CC2)C1c1cccc([N+](=O)[O-])c1 (centres undefined)		inactive
Cc1c(N(C)CS(=O)(=O)O)c(=O)n(-c2ccccc2)n1C		inactive
N#C/C(=C1/SC[C@@H](c2ccc(Cl)cc2Cl)S1)n1ccnc1		inactive
C[C@]12C=CC(=O)C=C1[C@@H](F)C[C@@H]1[C@@H]2[C@@H](O)C[C@@]2(C)[C@H]1CC[C@]2(O)C(=O)CO	37.3 µM (active)	
CCCCCCCCCCCCCC[N+](C)(C)Cc1ccccc1		inactive
CN[C@H]1CC[C@@H](c2ccc(Cl)c(Cl)c2)c2ccccc21	42 µM (active)	
O=C1Nc2ccc(Cl)cc2[C@@](C#CC2CC2)(C(F)(F)F)O1		inactive
CC(=O)Oc1ccc2c(c1)CC[C@@H]1[C@@H]2CC[C@]2(C)[C@@H](O)CC[C@@H]12		inactive
CC(C)C[C@H](NC(=O)[C@H](CCc1ccccc1)NC(=O)CN1CCOCC1)C(=O)N[C@@H](Cc1ccccc1)C(=O)N[C@@H](CC(C)C)C(=O)[C@@]1(C)CO1	1.09 µM (active)	
CCCCCCCCCCCCCCCCC(C(=O)O)C(O)(CC(=O)O)C(=O)O (centres undefined)	42.3 µM (active)	
COc1cc([C@@H]2c3cc4c(cc3C(O[C@@H]3O[C@@H]5COC(c6cccs6)O[C@H]5[C@H](O)[C@H]3O)C3COC(=O)[C@@H]32)OCO4)cc(OC)c1O (some centres undefined)		inactive
Cc1cc(-n2c(=O)[nH]c(=O)n(C)c2=O)ccc1Oc1ccc(S(=O)(=O)C(F)(F)F)cc1		inactive
NC(=O)n1c(O)c(C(=O)c2cccs2)c2cc(Cl)ccc21		inactive
CCC(=C(CC)c1ccc(O)cc1)c1ccc(O)cc1		inactive

SMILES	AC50	outcome
CCC(C)n1ncn(-c2ccc(N3CCN(c4ccc(OC[C@H]5CO[C@](Cn6cncn6)(c6ccc(Cl)cc6Cl)O5)cc4)CC3)cc2)c1=O (some centres undefined)		inactive
C#C[C@]1(O)CC[C@H]2[C@@H]3CCc4cc(OC5CCCC5)ccc4[C@H]3CC[C@@]21C		inactive
Cc1ccc(/C=N/n2c(-c3ccccc3)csc2=S)cc1		inactive
COC(=O)C1=C(C)NC(COC(N)=O)=C(C(=O)OC(C)C)C1c1cccc(Cl)c1Cl (centres undefined)		inactive
CC(C)(C)CC(C)(C)c1ccc(O)c(Cc2ccc(Cl)cc2Cl)c1	20.1 µM (active)	
Cc1cc(Nc2ccccc2C(=O)O)ccc1Cl		inactive
COC(=O)C1=C(C)NC(C)=C(C(=O)OCC(C)=O)C1c1ccccc1[N+](=O)[O-] (centres undefined)		inactive
CCOC(=O)COc1ccc2c(=O)cc(-c3ccccc3)oc2c1		inactive
NCCCC[C@H](NC(=O)[C@@H]1CCCN1C(=O)[C@@H]1CSSC[C@H](N)C(=O)N[C@@H](Cc2ccc(O)cc2)C(=O)N[C@@H](Cc2ccccc2)C(=O)N[C@@H](CCC(N)=O)C(=O)N[C@@H](CC(N)=O)C(=O)N1)C(=O)NCC(N)=O		inactive
COc1cc(C)c(/C=C/C(C)=C/C=C/C(C)=C/C(=O)O)c(C)c1C		inactive
NC(=O)C(=O)NN=Cc1ccc([N+](=O)[O-])o1		inactive
C[C@@H](NCCCc1cccc(C(F)(F)F)c1)c1cccc2ccccc12	30 µM (active)	
COCCOC(=O)C1=C(C)NC(C)=C(C(=O)OC/C=C/c2ccccc2)C1c1cccc([N+](=O)[O-])c1 (centres undefined)		inactive
COc1ccc(C(=O)CC(=O)c2ccc(C(C)(C)C)cc2)cc1		inactive
Cc1ccc2c(Cl)cc(Cl)c(O)c2n1	12.2 µM (active)	
OC[C@]1(O)OC[C@@H](O)[C@H](O)[C@@H]1O		inactive
CCN(CC)CCNC(=O)c1c(C)[nH]c(/C=C2\C(=O)Nc3ccc(F)cc32)c1C		inactive
CC(C)=CCC1=C(O)c2ccccc2C(=O)C1=O		inactive
C=C1C(CCl)(CCl)C2(Cl)C(Cl)C(Cl)C1(Cl)C2(Cl)Cl (centres undefined)	45.6 µM (active) and 12 µM (active)	

— PubChem BioAssay (EPA / NIEHS)
